Measured values: PubChem BioAssay (NCATS)
Results filed as inconclusive are left out. Calls come from the whole dose curve; as a rule, active = well fitted curve in either direction with a large enough effect (not every such curve was filed as active); inconclusive = small, poorly fitted or top-dose-only effect, or another doubt; inactive = flat fitted curve, though single readings scatter.

Test: AP1 Signaling Pathway (AID 357)
Details: ME-180 (cervical carcinoma) AP-1-bla reporter, EGF-induced, beta-lactamase ratio, 5 h; at 17.2 µM (top of the series) unless noted
How it was run: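 AP-1-bla ME-180 cells with beta-lactamase reporter under AP-1 response element, stimulated with EC50 EGF; compounds titrated, 5 hours at 37 degrees Celsius. CCF4 read at 460/530 nm ratio; positive and negative modulators judged by AC50.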
% is set by controls: 0 for no effect and ±100 for the full control effect.

Activity change, negative = inhibition, inactive:
Cc1ccc(C(=O)C2=C(O)C(=O)N(c3ncccn3)C2c2cccc(Cl)c2)o1 (stereo not given) -1.15%
COc1ccc(C2N3CC4(C)CN2CC(C)(C3)C4O)cc1OC (stereo not given) 9.87%
CCOc1ccc2nc(SCC(=O)Nc3ncccn3)[nH]c2c1 -9.31%
COc1ccccc1N1CCN(C2CCN(C(=O)c3cc(OC)c(OC)c(OC)c3)CC2)CC1 12.5%
CCOc1nc(Oc2cccc(C(=O)O)c2)nc(Oc2cccc(C(=O)O)c2)n1 29.4%
CCCCOC(=O)CSC1=C(C#N)C(c2ccccc2OC)C(C#N)C(=O)N1 (stereo not given) -23.2%
CC12CCC(=O)N1c1c(sc3nc(N4CCOCC4)c4c(c13)CCCC4)C(=O)N2 (stereo not given) -25.1%
Fc1cnc(N2CCOCC2)nc1NCc1ccccc1 10.9%
CC1(C)CC(=O)C2=C(C1)OC(N)=C(C#N)C2C1C=CCCC1 (stereo not given) 3.93%
CCC(C(=O)Nc1nccs1)(C(F)(F)F)C(F)(F)F 0.462%
COC(=O)CC1=C(C(=O)OC)C(c2cccc(OCC(N)=O)c2)C(C#N)=C(N)O1 (stereo not given) 26.1%
CSc1nnc2n(C3CCCCC3)c(=O)c3c4c(sc3n12)CCCC4 19.1%
CCOC(=O)C1=C(C)N=C2SC(C)C(=O)N2C1c1cccc(F)c1 (stereo not given) -17.6%
COc1ccccc1NC(=O)c1c(C)cc(=O)oc1C 13%
O=C(CCC1CCCC1)N1CCC(N2CCN(c3ccccc3)CC2)CC1 -5.6%
CCCCOC(=O)CCc1nc2ccccc2[nH]1 5.71%
COn1c(SC2CCCCC2)nc2ccccc2c1=O -10.8%
Cc1ccc(S(=O)(=O)NCC(=O)OCN2C(=O)c3ccccc3C2=O)cc1 2.06%
Cc1cc(O)c(C(C)C)cc1N=C1CSC(=O)N1 -11.9%
COc1cccc(C2C(C(=O)c3sc(C)nc3C)=C(O)C(=O)N2CCN2CCOCC2)c1OC (stereo not given) 3.76%
COCCN(C(=O)Nc1ccccc1)c1ccccc1C -9.46%
CSc1nnc(N(CCC#N)CCC#N)s1 2.14%
C/C(NC(=O)c1cccs1)=C1\C(=O)C[C@@H]2[C@H]1C2(C)C -9.31%
O=c1c2c3c(sc2n2cnnc2n1C1CCCCC1)CCC3 -5.1%
CCCCCOC(=O)C(C)c1c(C)[nH]c(=S)[nH]c1=O (stereo not given) 7.28%
CCn1c(SCC(=O)NCc2ccco2)nnc1-c1ccc(N)cc1 0.344%
COc1ccccc1N(Cc1cc2cccc(C)c2[nH]c1=O)C(=O)C(C)C -14.8%
Cc1cccc(-c2nc(C#N)c(NC3CCCCC3)o2)c1 -27.9%
COc1ccc(C(=O)/C=C/Nc2cccc(C)n2)cc1OC -16.3%
CSc1nc(N)nc(SCC(=O)CC(=O)OC(C)C)c1C#N -2.75%
c1ccc(SCc2nc3ccccc3[nH]2)nc1 -0.127%
O=C(c1coc(=O)c(Br)c1)N1CCOCC1 6.25%
COC(=O)c1cc(S(=O)(=O)N2CCOCC2)c(N2CCOCC2)cc1N1CCOCC1 -1.61%
CCCCOc1ccccc1P(=O)(O)CP(=O)(c1ccccc1)c1ccccc1 -13.5%
CN(C)CCCN(CCCNC(=O)/C=N/O)Cc1ccccc1 -5.3%
CCCCc1nc(N2CCOCC2)c(C#N)c2c1COC(C)(C)C2 -27.7%
O=C(NCc1ccco1)c1ccc(=O)oc1 13.8%
O=C1C(=O)N(Cc2cccnc2)C(c2ccccn2)/C1=C(/O)c1ccc(F)cc1 (stereo not given) 10.7%
COc1cccc(C2/C(=C(/O)c3ccc(C)cc3)C(=O)C(=O)N2Cc2ccco2)c1 (stereo not given) 2.99%
COC(=O)COc1ccc(Oc2nc(SC)nc(N(C)C)n2)nn1 4.25%

Test: NFAT Signaling Pathway (AID 444);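 note: carbachol stimulus at about its EC50 of 1 µM final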
Details: Jurkat NFAT-bla M1, carbachol, beta-lactamase ratio, 5 h; at 17.2 µM (top of the series) unless noted
How it was run: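 Jurkat cells carrying an NFAT-driven β-lactamase reporter and co-transfected muscarinic M1 receptor were treated with compound plus carbachol (1 uM final, an EC50 level) for 5 h at 37 °C. CCF4 loading followed for 1 h at RT; 460/530 nm ratio gave %activity.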

Activity change, negative = inhibition, inactive:
Cc1ccc(C(=O)C2=C(O)C(=O)N(c3ncccn3)C2c2cccc(Cl)c2)o1 (stereo not given) 24.9%
COc1ccc(C2N3CC4(C)CN2CC(C)(C3)C4O)cc1OC (stereo not given) -5.44%
CCOc1ccc2nc(SCC(=O)Nc3ncccn3)[nH]c2c1 0.119%
COc1ccccc1N1CCN(C2CCN(C(=O)c3cc(OC)c(OC)c(OC)c3)CC2)CC1 4.07%
CCOc1nc(Oc2cccc(C(=O)O)c2)nc(Oc2cccc(C(=O)O)c2)n1 0.693%
CCCCOC(=O)CSC1=C(C#N)C(c2ccccc2OC)C(C#N)C(=O)N1 (stereo not given) 20.9%
CC12CCC(=O)N1c1c(sc3nc(N4CCOCC4)c4c(c13)CCCC4)C(=O)N2 (stereo not given) 8.35%
Fc1cnc(N2CCOCC2)nc1NCc1ccccc1 -3.23%
CC1(C)CC(=O)C2=C(C1)OC(N)=C(C#N)C2C1C=CCCC1 (stereo not given) 24.4%
CCC(C(=O)Nc1nccs1)(C(F)(F)F)C(F)(F)F 11.5%
COC(=O)CC1=C(C(=O)OC)C(c2cccc(OCC(N)=O)c2)C(C#N)=C(N)O1 (stereo not given) -17.4%
CSc1nnc2n(C3CCCCC3)c(=O)c3c4c(sc3n12)CCCC4 3.83%
CCOC(=O)C1=C(C)N=C2SC(C)C(=O)N2C1c1cccc(F)c1 (stereo not given) 7.16%
COc1ccccc1NC(=O)c1c(C)cc(=O)oc1C 12.5%
O=C(CCC1CCCC1)N1CCC(N2CCN(c3ccccc3)CC2)CC1 -29.5%
CCCCOC(=O)CCc1nc2ccccc2[nH]1 -0.459%
COn1c(SC2CCCCC2)nc2ccccc2c1=O 7.75%
Cc1ccc(S(=O)(=O)NCC(=O)OCN2C(=O)c3ccccc3C2=O)cc1 -25.1%
Cc1cc(O)c(C(C)C)cc1N=C1CSC(=O)N1 -9.06%
COc1cccc(C2C(C(=O)c3sc(C)nc3C)=C(O)C(=O)N2CCN2CCOCC2)c1OC (stereo not given) 12.8%
COCCN(C(=O)Nc1ccccc1)c1ccccc1C -0.712%
CSc1nnc(N(CCC#N)CCC#N)s1 21.3%
C/C(NC(=O)c1cccs1)=C1\C(=O)C[C@@H]2[C@H]1C2(C)C -25.4%
O=c1c2c3c(sc2n2cnnc2n1C1CCCCC1)CCC3 -1.53%
CCCCCOC(=O)C(C)c1c(C)[nH]c(=S)[nH]c1=O (stereo not given) 6.16%
CCn1c(SCC(=O)NCc2ccco2)nnc1-c1ccc(N)cc1 16.3%
COc1ccccc1N(Cc1cc2cccc(C)c2[nH]c1=O)C(=O)C(C)C 11.3%
Cc1cccc(-c2nc(C#N)c(NC3CCCCC3)o2)c1 -26.6%
COc1ccc(C(=O)/C=C/Nc2cccc(C)n2)cc1OC 22.7%
CSc1nc(N)nc(SCC(=O)CC(=O)OC(C)C)c1C#N 5.87%
c1ccc(SCc2nc3ccccc3[nH]2)nc1 6.97%
O=C(c1coc(=O)c(Br)c1)N1CCOCC1 21.3%
COC(=O)c1cc(S(=O)(=O)N2CCOCC2)c(N2CCOCC2)cc1N1CCOCC1 5.16%
CCCCOc1ccccc1P(=O)(O)CP(=O)(c1ccccc1)c1ccccc1 -17%
CN(C)CCCN(CCCNC(=O)/C=N/O)Cc1ccccc1 -11.6%
CCCCc1nc(N2CCOCC2)c(C#N)c2c1COC(C)(C)C2 16.6%
O=C(NCc1ccco1)c1ccc(=O)oc1 6.96%
O=C1C(=O)N(Cc2cccnc2)C(c2ccccn2)/C1=C(/O)c1ccc(F)cc1 (stereo not given) 3.79%
COc1cccc(C2/C(=C(/O)c3ccc(C)cc3)C(=O)C(=O)N2Cc2ccco2)c1 (stereo not given) -8.9%
COC(=O)COc1ccc(Oc2nc(SC)nc(N(C)C)n2)nn1 4.35%
